This note sets out measurements from PubChem BioAssay (NCI).

About 83,000 compounds went through this panel and 20% of them were active in at least one assay; those are over-represented in the sample as a whole.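 Activity criterion: percent growth below 10, measured after cells in 96-well plates were exposed to a single compound concentration for 48 hours.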 A number with no mark means an inactive call. The source made the active and inactive calls.

Among the test systems are NCI-H23 lung; NCI-H226 lung; NCI-H322M lung; HOP-62 NSCLC; NCI-H460 lung; NCI-H522 lung; A549/ATCC NSCLC; 786-0 renal; COLO 205 colon; DU-145 prostate; K-562 leukemia; MALME-3M melanoma; MDA-MB-231 breast; RXF 393 renal; SF-268 CNS; SF-295 CNS; SF-539 CNS; UACC-257 melanoma; M14 melanoma; HOP-92 NSCLC.
Assay in all cases: NCI-60 one-dose screen, 48 h (100 = growth as untreated, 0 = no growth, -100 = all killed)
What all share (details): 10 µM unless noted

Take `N#C/C(=N\Nc1ccccc1)C(=O)Nc1cc(-c2ccccc2)nn1-c1ccccc1`: the growth with NCI-H23 lung was 6.94% (active); in the test with NCI-H226 lung it was 25.6%; in the test with NCI-H322M lung, 8.62% (active); in the test with HOP-62 NSCLC, 52.8%; with NCI-H460 lung, 6.6% (active); in the test on NCI-H522 lung, 15.4%. In addition, the growth in the test on A549/ATCC NSCLC was 30.4%; in the test on 786-0 renal, 50.5%; in the test on COLO 205 colon it was 48.4%; in the test with DU-145 prostate, 51.5%; in the test on K-562 leukemia it was 25.9%; with MALME-3M melanoma, 4.67% (active). The growth was 26.1% in the test with MDA-MB-231 breast; 36.9% in the test with RXF 393 renal; 22.9% in the test with SF-268 CNS; 11.4% in the test on SF-295 CNS; 40.4% in the test on SF-539 CNS; 12.3% with UACC-257 melanoma. Moreover, the growth in the test with M14 melanoma was 33.7%.

In the case of `c1ccc(Cn2cc3c(c2)-c2nc(Nc4ccccc4)ncc2CC3)cc1`, the growth is 71.7% [100 µM] with NCI-H23 lung; 87.1% [100 µM] in the test on NCI-H226 lung; 78.2% [100 µM] in the test on NCI-H322M lung; 85.8% [100 µM] in the test on HOP-62 NSCLC; 82.7% [100 µM] with NCI-H460 lung; 80% [100 µM] in the test with NCI-H522 lung. The growth with A549/ATCC NSCLC was 81.9% [100 µM]; with 786-0 renal, 97.3% [100 µM]; in the test with COLO 205 colon, 106% [100 µM]; with DU-145 prostate, 83.2% [100 µM]; in the test on K-562 leukemia it was 108% [100 µM]; in the test on MALME-3M melanoma, 83.5% [100 µM]. The growth with MDA-MB-231 breast is 65.2% [100 µM]; with RXF 393 renal it was 48.6% [100 µM]; with SF-268 CNS it was 76.9% [100 µM]; in the test with SF-295 CNS it was 57.6% [100 µM]; in the test on SF-539 CNS, 64.3% [100 µM]; in the test on UACC-257 melanoma, 98.2% [100 µM]. For the same compound, the growth in the test on M14 melanoma was 92.9% [100 µM].

In the case of `Cc1c(C(=O)C(SC(=S)N2CCOCC2)SC(=S)N2CCOCC2)nnn1-c1ccc([N+](=O)[O-])cc1`, the growth is 108% in the test with NCI-H23 lung; 89.4% in the test on NCI-H226 lung; 98.7% in the test with NCI-H322M lung; 94.5% in the test on HOP-62 NSCLC; 98.8% in the test on NCI-H460 lung; 80.3% with NCI-H522 lung. Further, the growth in the test on A549/ATCC NSCLC was 96.5%; with 786-0 renal it was 98.6%; in the test with COLO 205 colon, 86.5%; with DU-145 prostate, 109%; in the test with K-562 leukemia, 74.7%; in the test with MALME-3M melanoma, 93.7%. For the same compound, the growth is 101% in the test with MDA-MB-231 breast; 105% in the test on RXF 393 renal; 104% with SF-268 CNS; 96.5% in the test with SF-295 CNS; 101% with SF-539 CNS; 93.2% in the test with UACC-257 melanoma. Moreover, the growth in the test with M14 melanoma is 89.8%.

Turning to `O=C(Nc1ncc(Cc2cc(C(F)(F)F)ccc2Cl)s1)C(=S)N1CCOCC1`, the growth in the test with NCI-H23 lung is 89.8%; in the test on NCI-H226 lung it was 88.3%; with NCI-H322M lung, 94.6%; in the test on HOP-62 NSCLC it was 93%; with NCI-H460 lung it was 100%; in the test on NCI-H522 lung it was 74.7%. Moreover, the growth was 93.8% in the test on A549/ATCC NSCLC; 94.6% in the test on 786-0 renal; 96.4% in the test with COLO 205 colon; 100% with DU-145 prostate; 82.2% with K-562 leukemia; 92.7% in the test on MALME-3M melanoma. Further, the growth was 87.4% in the test with MDA-MB-231 breast; 92.6% in the test with RXF 393 renal; 88.7% with SF-268 CNS; 88.8% with SF-295 CNS; 101% in the test with SF-539 CNS; 95% in the test with UACC-257 melanoma. The growth with M14 melanoma is 86.7%.

Take `COc1ccccc1NC(=O)n1c(=O)cc(C)c2ccc(O)cc21`: the growth with NCI-H23 lung was 102%; with NCI-H226 lung, 93.5%; in the test on NCI-H322M lung, 103%; in the test with HOP-62 NSCLC, 102%; in the test on NCI-H460 lung, 111%; in the test with NCI-H522 lung, 96.2%. The growth was 105% in the test with A549/ATCC NSCLC; 115% in the test on 786-0 renal; 110% in the test on COLO 205 colon; 113% in the test on DU-145 prostate; 117% with K-562 leukemia; 106% in the test with MALME-3M melanoma. The growth was 106% in the test on MDA-MB-231 breast; 94.8% with RXF 393 renal; 106% with SF-268 CNS; 101% in the test on SF-295 CNS; 106% in the test on SF-539 CNS; 111% in the test on UACC-257 melanoma. Besides, the growth in the test on M14 melanoma was 113%.

`O=C(c1ccccc1)[C@@H](c1ccccc1)[C@]1(O)C(=O)Nc2ccccc21`: the growth with NCI-H23 lung is 95%; in the test on NCI-H226 lung, 83.1%; in the test with NCI-H322M lung, 87.4%; in the test with HOP-62 NSCLC it was 77.3%; with NCI-H460 lung it was 95%; in the test on HOP-92 NSCLC it was 74%. In addition, the growth in the test on NCI-H522 lung is 93.7%; with A549/ATCC NSCLC it was 103%; in the test on 786-0 renal it was 97.7%; in the test with DU-145 prostate it was 103%; in the test on K-562 leukemia it was 102%; in the test with MALME-3M melanoma, 98.2%. Also, the growth with MDA-MB-231 breast is 88.4%; in the test with RXF 393 renal, 98.6%; in the test with SF-268 CNS, 84.9%; with SF-295 CNS it was 95.8%; in the test with SF-539 CNS, 95.3%; in the test with UACC-257 melanoma, 96.8%. In the test on M14 melanoma, the growth is 95.5%.

On to `Cc1[nH]c(C2CC(c3ccc(C(F)(F)F)c(F)c3)=NN2C)c(C)c1C(=O)NCC(F)(F)F` (configuration not stated), for which the growth in the test with NCI-H23 lung was 95.4%; in the test on NCI-H226 lung it was 93.3%; in the test with NCI-H322M lung it was 92.7%; in the test on HOP-62 NSCLC, 106%; with NCI-H460 lung it was 101%; in the test on NCI-H522 lung, 88.9%. In addition, the growth is 95.5% with A549/ATCC NSCLC; 109% with 786-0 renal; 114% with COLO 205 colon; 96.3% in the test with DU-145 prostate; 85.6% in the test on K-562 leukemia; 93.8% in the test with MALME-3M melanoma. In addition, the growth in the test on MDA-MB-231 breast is 85.4%; with RXF 393 renal, 93.7%; in the test with SF-268 CNS, 92.4%; in the test with SF-295 CNS, 94.9%; in the test with SF-539 CNS, 96.7%; in the test on UACC-257 melanoma, 97.9%. In addition, the growth with M14 melanoma was 115%.

Regarding `O=C(Nc1ccc2c(c1)-c1ccccc1C2)C1CC(=O)N(c2ccc3c(c2)OCO3)C1` (configuration not stated), the growth was 51.6% [50 µM] with NCI-H23 lung; 30.2% [50 µM] with NCI-H226 lung; 55.9% [50 µM] with NCI-H322M lung; 70.7% [50 µM] in the test with HOP-62 NSCLC; 32.9% [50 µM] in the test on NCI-H460 lung; 77.5% [50 µM] with NCI-H522 lung. The growth in the test on A549/ATCC NSCLC was 66.7% [50 µM]; in the test with 786-0 renal, 30.9% [50 µM]; with COLO 205 colon it was 86.2% [50 µM]; with DU-145 prostate, 52.1% [50 µM]; in the test with K-562 leukemia, 57.5% [50 µM]; in the test with MALME-3M melanoma, 58.1% [50 µM]. Also, the growth was 59.9% [50 µM] with MDA-MB-231 breast; 56.6% [50 µM] in the test on RXF 393 renal; 69.2% [50 µM] in the test with SF-268 CNS; 47% [50 µM] with SF-295 CNS; -60.7% [50 µM] (active) in the test with SF-539 CNS; 69.5% [50 µM] in the test on UACC-257 melanoma. Moreover, in the test with M14 melanoma, the growth was 62.7% [50 µM].
